Assay outcomes as filed in PubChem BioAssay.
Rows were chosen to be rich in hits. Some 6.8% of all compounds tested hit in one or more screens of this group.
PMK inhibit = S. pneumoniae PMK inhibitors, primary screen, biochemical, mevalonate pathway, pilot trial included; phosphomevalonate kinase (Streptococcus pneumoniae D39); purified PMK, PK/LDH-coupled NADH absorbance 340 nm; inhibition, % at 10 µM; 0.49% of 65,000 active; AID 539, 2006;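 active = top-ranked compounds by inhibition in the single 10 µM screen, taking a fixed number of the strongest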;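 note: 0% = full reaction with DMSO carrier and 100% = background rate without enzyme reaction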
NADH coupling = inhibitors of PK/LDH coupling enzymes, profiling panel, artefact control, biochemical, MLSMR library. coupled PK/LDH NADH assays, four targets. IC50, µM (top dose mostly 10 µM), inactives show top-dose inhibition. 0.02% of 65,000 active. AID 774, 2007;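 active = single-dose screening hits from any of four coupled enzyme assays that gave an IC50 when retested across doses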;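 note: the DPM-DC format reads NADH fluorescence rather than 340 nm absorbance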
Spn MK inh = S. pneumoniae MK inhibitors, primary screen, biochemical, PK/LDH-coupled NADH absorbance; 0.48% of 65,000 active; inhibition, % at 10 µM; AID 555, 2006; purified MK, PK/LDH-coupled NADH absorbance 340 nm;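 active = ranked among the strongest by inhibition in the single 10 µM screen, a fixed top-ranked set picked for dose follow-up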
Fluor 339 460 = intrinsic fluorescence of library compounds, ex339/em460 – biochemical, MLSMR library, data from DPM-DC assay, artefact control, profiling panel; AID 709, 2007; 5.5% of 65,000 active; compound autofluorescence, ex339/em460 nm, NADH buffer; active compounds read high; 1 = no-compound wells, NADH background; fluorescence fold increase at 10 µM;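 active = at 10 µM, mean starting fluorescence two-fold or more over control wells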;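 note: signal is the first read of a kinetic run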
Spn DPM-DC inh = S. pneumoniae DPM-DC inhibitors, primary screen, biochemical, PK/LDH-coupled NADH fluorescence | purified DPM-DC | calls only at 10 µM | 0.49% of 65,000 active;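 active = the 320 compounds with the highest percent inhibition in the single-dose primary screen, excluding strongly autofluorescent ones, cut at about 32% in these data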;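 note: kinetic rate of NADH fluorescence loss reporting ADP formed by the decarboxylase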
Abs 340nm = compound light absorbance at 340 nm, profiling panel, artefact control, biochemical, MLSMR library, data from PS, PMK, MK assays; 65,000 tested, under 10 active; fold change at 10 µM; compound absorbance at 340 nm, fold over control;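 active = at 10 µM dose, initial 340 nm absorbance at least 2 fold that of control wells; inactive = change under 2 fold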;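 note: initial absorbance extrapolated from kinetic A340 decline of NADH oxidation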
Numbers without * were called inactive; i = inactive.

SMILES	PMK inhibit	NADH coupling	Spn MK inh	Fluor 339 460	Spn DPM-DC inh	Abs 340nm
O=C(Cn1ncc2ccsc2c1=O)N1CCC2(CC1)OCCO2	0	1%	3	1.1	i	1
COc1ccc(C(=O)N2CCCC2=O)cc1	11	8%	14	1.1	i	0.99
O=C(NCC(c1cccnc1)N1CCN(c2ccc(F)cc2)CC1)Oc1ccccc1 (stereo unspecified)	12	4%	0	1.1	i	1
O=C(O)C1CN2CCC1CC2 (stereo unspecified)	11	7%	9	1.1	i	1
O=C(Cn1c(=O)c(C(F)(F)F)nc2ccccc21)N1CCC2(CC1)OCCO2	15	12%	0	2*	i	1.1
CC(C)(C)c1ccc(O)c(CN2CCN(c3ccccc3)CC2)c1	0	0%	0	1.1	i	1.1
CC1CN(O)C2CCc3nonc3C12O (stereo unspecified)	9	6%	10	1.1	i	0.99
